Assay results reported in article PMC5540273 (PLoS ONE, 2017).

What was measured:
Details in all cases: concentration: 1 μM, replicates: in singlicate; n = 1
[1] = tested on: EIF2AK1
[2] = tested on: EPHA1
[3] = tested on: EPHA2
[4] = tested on: EPHA3
[5] = tested on: EPHA4
[6] = tested on: EPHA5
[7] = tested on: EPHA6
[8] = tested on: EPHA7
[9] = tested on: EPHA8
[10] = tested on: EPHB1
[11] = tested on: EPHB2
[12] = tested on: EPHB3
[13] = tested on: EPHB4
[14] = tested on: EPHB6
[15] = tested on: ERBB2
[16] = tested on: ERBB3
[17] = tested on: ERBB4
[18] = tested on: T1, ERK1
T1 construct: gene MAPK3

[19] = tested on: T2, ERK2
T2 construct: gene MAPK1

[20] = tested on: T3, ERK3
T3 construct: gene MAPK6
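Also: KINOMEscan kinase panel screen.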

| SMILES | %Inh [1] | %Inh [2] | %Inh [3] | %Inh [4] | %Inh [5] | %Inh [6] | %Inh [7] | %Inh [8] | %Inh [9] | %Inh [10] | %Inh [11] | %Inh [12] | %Inh [13] | %Inh [14] | %Inh [15] | %Inh [16] | %Inh [17] | %Inh [18] | %Inh [19] | %Inh [20] |
| --- | --- | --- | --- | --- | --- | --- | --- | --- | --- | --- | --- | --- | --- | --- | --- | --- | --- | --- | --- | --- |
| O=C(NCCCN1CCCC1=O)c1cnc(NCc2cc(Cl)ccc2Cl)nc1NC1CCNCC1 | 0% | 9% | 2% | 0% | 0% | 2% | 0% | 0% | 0% | 7% | 0% | 0% | 0% | 19% | 9% | 3% | 0% | 0% | 11% | 0% |
| CC(C)N1CCC(n2cnc(-c3ccc(F)cc3)c2-c2ccnc(N)n2)CC1 [SB-223132] | 0% | 28% | 46% | 0% | 0% | 0% | 0% | 0% | 17% | 0% | 32% | 0% | 22% | 0% | 16% | 44% | 0% | 0% | 11% | 0% |
| C[C@@H]1CCN(C(=O)CO)C[C@@H]1N(C)c1ncnc2[nH]ccc12 | 5% | 8% | 0% | 0% | 0% | 2% | 0% | 0% | 0% | 9% | 0% | 0% | 0% | 17% | 19% | 0% | 11% | 0% | 0% | 14% |
| CC(C)(C)c1ccc(-n2cnc3c(N)ncnc32)cc1 [SKF-97263] | 0% | 14% | 23% | 0% | 27% | 0% | 28% | 8% | 16% | 3% | 17% | 31% | 15% | 9% | 29% | 0% | 0% | 7% | 0% | 0% |
| Cc1ccc(O)cc1Nc1cc(C(F)(F)F)nc2ccc(-c3ccncc3)cc12 [GW630823] | 0% | 6% | 17% | 0% | 5% | 3% | 5% | 88% | 68% | 12% | 3% | 0% | 18% | 9% | 0% | 0% | 0% | 2% | 5% | 9% |
| Nc1nccc2scc(-c3ccc4c(c3)CCN4C(=O)Cc3cc(F)ccc3F)c12 [GSK2587663] | 0% | 11% | 17% | 0% | 12% | 0% | 25% | 6% | 20% | 7% | 10% | 34% | 27% | 59% | 14% | 0% | 46% | 3% | 0% | 4% |
| CCC(CC)(CC)n1cnc2c(N)ncnc21 [SKF-97620] | 30% | 0% | 100% | 11% | 15% | 0% | 16% | 22% | 23% | 9% | 0% | 18% | 0% | 9% | 20% | 46% | 32% | 0% | 0% | 0% |
| Cl.c1ccc(Cn2ncc3cc(Nc4ncnc5ccccc45)ccc32)cc1 [GW273749] | 0% | 28% | 0% | 0% | 4% | 0% | 0% | 7% | 17% | 0% | 0% | 0% | 10% | 31% | 100% | 68% | 96.2% | 0% | 0% | 57% |
| c1ccc(-c2ccc3c(-c4ccnc(Nc5ccc6c(c5)OCCO6)n4)cnn3n2)cc1 [GW818941] | 0% | 7% | 18% | 0% | 21% | 0% | 12% | 14% | 17% | 18% | 3% | 13% | 10% | 0% | 21% | 15% | 0% | 11% | 6% | 0% |
| O=C(Nc1ccccc1F)NC1CCN(c2ccnc(Nc3ccc(F)cc3)n2)C1 (stereo not drawn) [GSK1379722] | 0% | 0% | 8% | 0% | 0% | 0% | 4% | 5% | 14% | 11% | 0% | 17% | 0% | 17% | 30% | 3% | 0% | 100% | 0% | 13% |
| O=C(CCO)NCCn1ccc2ncnc(Nc3ccc(Oc4cccc(C(F)(F)F)c4)c(Cl)c3)c21 | 0% | 0% | 0% | 0% | 0% | 0% | 0% | 0% | 0% | 0% | 0% | 2% | 3% | 8% | 100% | 0% | 95.9% | 0% | 9% | 0% |
| Clc1ccc(-c2cc(-c3c[nH]nc3-c3ccccn3)ccn2)cc1 [GW681251] | 0% | 0% | 8% | 0% | 2% | 0% | 10% | 0% | 0% | 7% | 31% | 15% | 1% | 0% | 17% | 0% | 0% | 0% | 0% | 8% |
| CNc1nccc(-c2c(-c3ccc(F)cc3)ncn2C2CCN(C)CC2)n1 [SB-222903] | 0% | 0% | 0% | 2% | 1% | 0% | 0% | 0% | 0% | 9% | 0% | 2% | 0% | 0% | 0% | 0% | 2% | 1% | 0% | 0% |
| COc1cc2ncnc(Nc3ccc(OCc4ccccc4Br)c(Cl)c3)c2cc1OC.Cl [GI261590] | 0% | 8% | 14% | 0% | 3% | 15% | 7% | 4% | 17% | 12% | 5% | 22% | 31% | 26% | 96.5% | 29% | 100% | 0% | 16% | 0% |
| Fc1cccc(COc2ccc(Nc3ncnc4nn5ccccc5c34)cc2Cl)c1 [GW689066] | 0% | 11% | 12% | 0% | 0% | 0% | 9% | 0% | 0% | 4% | 0% | 16% | 0% | 1% | 98.2% | 27% | 95.2% | 0% | 0% | 0% |
